Screens (PubChem BioAssay)
NPC1 prom act: activators of NPC1 promoter | Huh7 NPC1 promoter luciferase reporter, 24 h | Potency, µM (series often up to 9.22 µM), for the others: at the highest dose activation, most hits filed as activators | hit rate 2.4% among 320,000; also: % of control where 0% means no effect; nearly all actives have a fitted effect of over 60% in size
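Quantitative HTS used a cell-based reporter: Huh7 cells stably bearing the NPC1 promoter upstream of luciferase were treated with compounds for 24 h, and promoter activation was read as luminescence.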
Luc counter: counter-screen: inhibitors of Kinase-Glo firefly luciferase; Q27757; Kinase-Glo luciferase, ATP luminescence, 8 min; Potency, µM (top dose mostly 38.3 µM), without a hit: at the top dose activity change, negative = inhibition, usual class: inhibitors; hit rate 0.28% among 200,000; AID 1379; also: % is scaled to controls: 0 for no effect and ±100 for the full control effect; nearly all actives have a fitted effect of over 60% in size
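Light output from Kinase-Glo luciferase with luciferin and 10 uM ATP in 50 mM imidazole pH 7.2, KCl, MgCl2, Tween 20, BSA; compound pin-delivered, 8-min ambient incubation, then luminescence read.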
Rab9 promoter act: activates the Rab9 promoter; Huh7 Rab9 promoter-luciferase reporter, luminescence, 24 h; Potency, µM (highest dose often 9.22 µM), for inactives: at the highest dose activation, negative = inhibition, most hits filed as activators; hit rate 2.8% among 320,000; also: % of control where 0% means no effect; nearly all actives have a fitted effect of over 60% in size
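Luciferase signal after 10 min detection reagent at ambient indicates Rab9 promoter upregulation; stably transfected Huh7 cells were treated 24 h with compound in DMSO at 37 °C, 5% CO2.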
FLuc modulator: firefly luciferase modulation, counter-screen for miR-21 project; Potency, µM (titrated, usually from 57.5 µM), inactives show top-dose activity change, negative = inhibition, usual class: inhibitors; AID 588342; purified FLuc, Km substrates, luminescence inhibition; hit rate 6.9% among 360,000; P08659;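 also: plate controls were vehicle for no effect and reference inhibitor for full effect; nearly all actives have a fitted effect of over 55% in size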
Target sequence (P08659 whole entry, looked up): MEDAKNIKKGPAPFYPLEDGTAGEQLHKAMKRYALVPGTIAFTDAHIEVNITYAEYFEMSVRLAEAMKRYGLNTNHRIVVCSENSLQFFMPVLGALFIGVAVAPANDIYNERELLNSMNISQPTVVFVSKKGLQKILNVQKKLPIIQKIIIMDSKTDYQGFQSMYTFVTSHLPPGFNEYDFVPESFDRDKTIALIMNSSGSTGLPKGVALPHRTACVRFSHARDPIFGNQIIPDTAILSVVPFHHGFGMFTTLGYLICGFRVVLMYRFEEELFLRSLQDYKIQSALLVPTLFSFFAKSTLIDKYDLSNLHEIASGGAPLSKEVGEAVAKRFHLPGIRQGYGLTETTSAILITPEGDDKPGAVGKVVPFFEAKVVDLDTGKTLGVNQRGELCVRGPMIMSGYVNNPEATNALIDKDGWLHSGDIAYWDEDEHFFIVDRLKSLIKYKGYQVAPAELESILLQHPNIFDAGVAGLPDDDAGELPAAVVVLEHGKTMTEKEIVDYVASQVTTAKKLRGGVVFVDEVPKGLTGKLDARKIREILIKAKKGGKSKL
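Purified P. pyralis luciferase (10nM final) with 10uM D-luciferin and 10uM ATP (Km levels) in 50mM Tris acetate pH 7.5, 10mM Mg acetate, 0.01% Tween-20, 0.05% BSA; qHTS 6-point titration, ~60 µM downward; luminescence read.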
ELG1 genotox: induces genotoxicity in HEK293T cells with luciferase-tagged ELG1; hit rate 1.3% among 330,000; HEK293T ELG1-luciferase reporter, luminescence, 16 h; Potency, µM (series often up to 46 µM), for the others: at the highest dose activity change, positive = activation, actives largely listed as activators; also: % of control where 0% means no effect; nearly all actives have a fitted effect of over 60% in size
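16 hr compound incubation (37 °C, 5% CO2) of HEK293T cells carrying luciferase-tagged ELG1; luciferase then measured by ONE-Glo luminescence after 30 min at RT.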
SMN2 splice up: increases expression of the SMN2 splice variant; HEK293 SMN2-luciferase splicing reporter, luminescence, 30-36 h; Potency, µM (doses to about 46.1 µM), without a hit: at the highest dose activity change, positive = activation, most hits filed as activators; hit rate 2.8% among 210,000; also: % of control where 0% means no effect; nearly all actives have a fitted effect of over 55% in size
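HEK293 cells carry an SMN2 minigene-luciferase reporter in which exon 7 inclusion puts luciferase in frame. Cells were seeded at 2000 cells/well, attached for 10-12 hours, then exposed to compounds for 30-36 hours at 37C before ONE-Glo luminescence.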
Active calls of the source: *; ? = inconclusive; . = no result given; [ ] = another dose, or the depositor's remark. An excerpt weighted towards active compounds, which were near 7.5% of everything screened. Calls follow the shape of the dose curve; as a rule, active = well fitted curve in the direction sought with a large enough effect; inconclusive = small, poorly fitted or top-dose-only effect, or another doubt; inactive = no such curve, though single readings can be large; an effect the other way counts as inactive or inconclusive. Potency is read from the fitted curve at half-maximal effect.

SMILES	NPC1 prom act	Luc counter	Rab9 promoter act	FLuc modulator	ELG1 genotox	SMN2 splice up
COc1ccccc1OCCCn1cc(C(=O)c2ccco2)c2ccccc21	?	8.2%	28.5%	16.9µM*	-18.4%	-52.0%
COc1ccc2cc1Oc1ccc(cc1)CC1c3cc(c(OC)cc3CCN1C)Oc1c(OC)c(OC)cc3c1C(C2)N(C)CC3 (stereo unspecified)	.	-7.2%	.	.	.	-20.9%
O=c1oc2ccccc2n1CCCOc1ccccc1	29.3%	4.9%	?	19µM*	18.4µM*	11.2µM*
COc1ccc(CCn2c(O)c(C=NCc3cccnc3)c(=O)[nH]c2=O)cc1OC	1.2%	1.6%	0.2%	1.9%	1.2%	-11.2%
O=C(O)C(C(=O)O)P(=S)(S)c1ccccc1 (stereo unspecified)	.	-1.1%[7.66 µM]	.	.	.	1.4%[9.22 µM]
COc1ccc(OC)c(N2C(=O)NC(=O)/C(=C/c3ccc([N+](=O)[O-])s3)C2=O)c1	-3.6%	?	-9.0%	16.9µM*	-9.1%	?
C=C(C)c1ccccc1 (tested in a mixture with another compound)	.	-2.1%[7.66 µM]	.	.	.	-4.9%[9.22 µM]
CN1CCN(c2ccc3nc(-c4ccc5nc(-c6ccc(O)cc6)[nH]c5c4)[nH]c3c2)CC1	.	-4.4%[7.66 µM]	.	.	.	?
C=CC(=O)OCC(CO)(COC(=O)C=C)COC(=O)C=C	.	.	.	.	.	-106.9%
CCc1ccc(-c2nn(Cc3ccccc3)cc2C=O)cc1	2.51µM*	-1.3%	1µM*	6.75µM*	?	14.1µM*
COc1cc(/C=N/NC(=O)CN2CCCCC2)ccc1OCc1ccccc1	-2.1%	-3.9%	-1.5%	12µM*	?	?
[Cl-].[Cl-].[Hg+2]	.	.	.	.	.	-29.4%
O=C1NC(=O)C(=Cc2ccc(Sc3ccccc3)o2)C(=O)N1	0.7%	.	0.2%	23.9µM*	?	.
O=C(c1ccccc1)[C@H]1[C@H](c2ccccc2[N+](=O)[O-])N1C1CCCCC1 (stereo partly specified)	.	-3.1%[7.66 µM]	.	.	.	1.5%[9.22 µM]
O=C1NC(=O)C(=Cc2ccc(-c3ccc(F)cc3O)o2)C(=O)N1	-1.9%	.	-1.9%	13.5µM*	1.2%	.
O=C(c1cc2ccccn2n1)N1CCC2(CC1)OCCO2	-3.2%	-0.8%	-4.3%	5.0%	3.9%	-0.5%
O=C(CCn1c(=O)oc2ccccc21)N1CCC2(CC1)OCCO2	9.0%	-2.6%	2.9%	-9.1%	-1.3%	4.9%
CNC(=O)Oc1ccc(-c2cn3cc(C)ccc3n2)cc1	0.355µM*	?	0.316µM*	0.338µM*	?	1.78µM*
O=C(Nc1ccc2c(c1)OCCO2)c1cccn(Cc2cccc(F)c2)c1=O	.	.	.	21.3µM*	.	.
COc1cc(N2CCOCC2)ccc1/C=C1\C(=O)NC(=O)N(Cc2ccc3c(c2)OCO3)C1=O	-5.9%	-2.2%	-6.5%	16.9µM*	1.2%	4.5%
Cc1ccccc1Cn1cccc(C(=O)Nc2nc3ccccc3s2)c1=O	.	.	.	0.426µM*	.	.
CCCOc1ccc(C(=O)Nc2ccc(-c3cc4ccccc4oc3=O)c(C)c2)cc1	.	.	.	1.69µM*	.	-63.3%
CCOc1ccc(-c2nc3ccc(-c4nc5ccc(N6CCN(C)CC6)cc5[nH]4)cc3[nH]2)cc1	.	.	.	.	.	3.98µM*
O=P(O)(O)c1ccccc1OCCOCCOCCOCCOc1ccccc1P(=O)(O)O	3.98µM*	-0.6%	3.55µM*	?	-6.0%	23.8%
O=C(Cc1c(O)c2ccccc2oc1=O)c1ccc(F)cc1	?	.	?	3.01µM*	11.3%	.
SMILES	NPC1 prom act	Luc counter	Rab9 promoter act	FLuc modulator	ELG1 genotox	SMN2 splice up
CCN1C(=O)/C(=C\c2ccc([N+](=O)[O-])s2)C(=O)NC1=S	-19.4%	-12.0%	1.7%	8.49µM*	-12.9%	-23.6%
COc1ccc(C2CC(c3c(O)n(CCc4ccccc4)c(=O)[nH]c3=O)=NN2)cc1OC (stereo unspecified)	-1.4%	.	-6.9%	19µM*	-6.9%	.
Cc1ccc(Cn2cccc(C(=O)Nc3ccc4c(c3)OCO4)c2=O)cc1	.	.	.	-17.0%	.	.
Cc1ccc(/C=C2\C(=O)NC(=O)N(CCc3ccc(F)cc3)C2=O)o1	0.4%	0.5%	1.2%	-9.5%	?	10.0%
CNc1ccc2nc3ccccc3[n+](C)c2c1	-43.2%	.	-22.4%[1.84 µM]	16.9µM*	-5.9%	.
C=CCN1C(=O)/C(=C/c2ccc(Br)s2)C(=O)NC1=S	-7.7%	.	-5.3%	?	?	.
CC(=O)N1CCc2cc(S(=O)(=O)N3CCN(c4ccc(C)cc4)C(C)C3)ccc21 (stereo unspecified)	.	.	.	-8.5%	.	-30.8%
